Source: PubChem BioAssay
Entries with a potency or affinity are not part of this list. Activity calls are given as the source filed them. The limit is not given here; nearly all actives have IC50 up to about 0.91 µM.

target: Calcium-dependent protein kinase 4 (Plasmodium falciparum (isolate 3D7)) (UniProt Q8IBS5); assay: PfCDPK4 kinase inhibitors, biochemical, TCAMS library (AID 1159588); details: recombinant PfCDPK4, Kinase-Glo ATP depletion luminescence
Sequence (Q8IBS5 whole entry, looked up): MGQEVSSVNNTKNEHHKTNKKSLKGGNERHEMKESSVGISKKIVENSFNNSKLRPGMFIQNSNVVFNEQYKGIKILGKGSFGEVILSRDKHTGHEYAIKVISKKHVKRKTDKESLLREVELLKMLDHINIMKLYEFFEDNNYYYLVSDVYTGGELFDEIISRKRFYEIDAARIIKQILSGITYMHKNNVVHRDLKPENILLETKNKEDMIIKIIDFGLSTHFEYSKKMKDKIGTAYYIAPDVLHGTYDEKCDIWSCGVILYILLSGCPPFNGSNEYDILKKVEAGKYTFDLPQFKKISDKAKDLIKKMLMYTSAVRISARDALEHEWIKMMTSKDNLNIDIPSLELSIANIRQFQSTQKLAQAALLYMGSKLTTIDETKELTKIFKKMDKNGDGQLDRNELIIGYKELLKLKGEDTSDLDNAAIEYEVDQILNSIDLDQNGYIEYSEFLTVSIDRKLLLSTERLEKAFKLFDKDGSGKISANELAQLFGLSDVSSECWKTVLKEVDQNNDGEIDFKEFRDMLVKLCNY

outcome, inactive:
Cc1nnsc1C(=O)Nc1ccc(-c2ccc(-c3nc4c(C)cccc4[nH]3)s2)cc1
O=C([C@@H]1CCCCN1c1ccc([N+](=O)[O-])c2ccccc12)N1CCN(c2ncccn2)CC1
O=C(/C=C/c1ccc(Cl)c(Cl)c1)NCCCCCN1CCCN(C(=S)Nc2cccc(Cl)c2)CC1
O=C(Nc1cccc(-c2cccc(-c3nc4ccc(C(F)(F)F)cc4[nH]3)c2)c1)c1csnn1
Cc1cc(CN2C(=O)C(c3ccccc3)(c3ccccc3)N=C2N)c(C(F)(F)F)o1
COc1ccc(-c2ccc(NC(=O)c3ccccc3)cc2)cc1CN1CCCN(C)CC1
COc1ccc2nccc(N3C[C@H]4C[C@@H]3CN4CCNCc3ccc4c(n3)NC(=O)CS4)c2n1
COc1ccc2ncc(OC)c(CCN3CC[C@@H](NCc4ccc5c(n4)NC(=O)CS5)[C@H](O)C3)c2n1
Cn1cncc1C(=O)Nc1cccc(-c2ccc(-c3nc4ccc(C(F)(F)F)cc4[nH]3)cc2)c1
Cc1c(-c2cccc(CNCCc3ccc(Cl)cc3)c2)cnc(N)c1C
O=C(N[C@@H](Cc1ccccc1)C(=O)O)c1cc(-c2ccc(F)cc2)no1 (tested in a mixture with another compound)
O=C(NCCCCCN1CCC(c2c[nH]c3ccccc23)CC1)Nc1cccc(I)c1
O=C(Nc1ccc(N2CCCCC2)c(Cl)c1)c1ccco1
CC(C)C(C(=O)Nc1ccc2c(c1)OCO2)c1ccc(Cl)cc1 (stereo not given)
CC(C)c1ncc(-c2ccncc2)c(C2CCC(CNC(=O)c3ccncc3)CC2)n1 (stereo not given)
O=S(=O)(NCCN1CCCC1)c1cccc(-c2cccc(CNCc3ccc(F)cc3)c2)c1
CCCC(C)NC(=O)c1cnn(-c2ccc(C(C)(C)C)cc2)c1OCc1ccc(Br)cc1 (stereo not given)
COC(=O)c1cccc(CNCc2cccc(-c3cccc(-c4nc5ccc(F)cc5[nH]4)c3)c2)c1
CCCCCN1CCC(NS(=O)(=O)c2cccc(C(=O)Nc3cccc(C(F)(F)F)c3)c2)C1 (stereo not given)
CCNc1cc(C(=O)N[C@@H](Cc2ccccc2)[C@H](O)CNC2(CCC(C)C)CC2)cc(N2CCCCS2(=O)=O)c1
COc1cc2nc(NC3CCN(Cc4ccccc4)CC3)nc(N)c2cc1OC
CCN(CC)CCCNc1ncc2c(-c3ccc(NC(=O)Nc4cc(C(F)(F)F)ccc4F)c(F)c3)nn(C)c2n1
CN(C)CCOc1cc(NC(=O)Nc2ccc(Oc3ccccc3)cc2)ccc1I
COc1ccc(NC(=O)/C=C/c2ccc(-c3ccccc3)cc2)cc1N1CCN(C)CC1
CCc1c[nH]c2c(N3CCCS3(=O)=O)cc(C(=O)N[C@@H](Cc3ccccc3)[C@H](O)CNC(C)(C)CCCC(C)C)cc12
O[C@H]1[C@H](OCc2ccc(-c3ccccc3)cc2)CC[C@@H]1N1CCCCC1
Cc1ccc(NC(=O)c2ccc(CN3CCCN(Cc4cccc(O)c4)CC3)cc2)cc1F
CCNc1cc(C(=O)N[C@@H](Cc2ccccc2)[C@H](O)CNC2CCC(C(C)(C)C)CC2)cc(N2CCCC2=O)c1 (stereo not given in full)
OC(COCc1ccc(-c2ccccc2)cc1)CN1CCCCC1 (stereo not given)
Nc1ccc2nc(C=Cc3ccc(Cl)cc3)[nH]c2c1
CC(C)NCc1cccc(-c2ccc(NC(=O)c3ccc(F)cc3)cc2)c1
CN(CCCc1c[nH]c2ccccc12)CCC1CCC(NC(=O)/C=C/c2ccc(Cl)c(Cl)c2)CC1 (stereo not given)
Cc1c(-c2cccc(C(C)(C)NCCCN3CCCCC3)c2)cnc(N)c1C
CC(CN(C)C)C(=O)Nc1cccc(-c2cccc(-c3nc4ccccc4[nH]3)c2)c1 (stereo not given)
O=[N+]([O-])c1cccc(CNCC2CCN(Cc3ccc(Cl)c(Cl)c3)CC2)c1
NC(N)=NCCCN(Cc1ccccc1)c1ccccc1
Cc1cc(=O)c(-c2ccc(OCc3ccc(OC(F)(F)F)cc3)cc2)c(C)[nH]1
CC(C)CNCc1cccc(-c2cccc(CN(CCCN3CCN(C)CC3)C(=O)NC3CCCCC3)c2)c1
CC(C)c1ccc(S(=O)(=O)Nc2cccc(CCN3CCC(N4CCCCC4)CC3)c2)cc1
O=C1Nc2cccc3c2C1(CCCCN1CCC(c2c[nH]c4cc(C(F)(F)F)ccc24)CC1)CCC3 (stereo not given)
